# Test results reported in PubChem BioAssay (EPA / NIEHS).
# Several values for one entry are separate records, joined by “and”; a condition that tells them apart may be missing. Equal values may be shown once. Where a structure was tested more than once in an assay, its records may differ in their call. Activity calls are given as the source filed them. The calls were made as follows: active = hit-call score of the fitted dose curve at least 0.9, where 1 is the maximum; inactive = score below 0.9.
# What was measured:
# [1] = read-out: TIMP metallopeptidase inhibitor 1 (TIMP1), TIMP1 (gene 7076); experiment: BSK_MyoF_TIMP1: BioMAP Diversity Plus: MyoF Assay for TIMP metallopeptidase inhibitor 1 (TIMP1) Biomarker Activity (AID 2284269); conditions: primary human lung fibroblasts
# Procedure, shortened: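 ELISA read-out of TIMP-1 from primary human lung fibroblast cultures 24 h after compound dosing; gain of signal relative to DMSO vehicle baseline defines activity.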
# [2] = read-out: Matrix Metallopeptidase 1 (MMP1), MMP1 (gene 4312); experiment: BSK_BF4T_MMP1: BioMAP Diversity Plus: BF4T Assay for Matrix Metallopeptidase 1 (MMP1) Biomarker Activity (AID 2284270); conditions: primary human bronchial epithelial cells with fibroblasts
# Method: (§1) BSK_BF4T is a cell-based, multiplexed-readout assay that uses bronchial epithelial cells and dermal fibroblasts, a human vascular primary cell, with measurements taken at 24 hours after chemical dosing in a microplate: 96-well plate.BSK_BF4T_MMP1 is an assay component measured in the BSK_BF4T assay. It measures MMP-1 antibody related to regulation of gene expression using ELISA technology.Data from the assay component BSK_BF4T_MMP1 was analyzed at the endpoint, BSK_BF4T_MMP1, in the positive analysis fitting direction relative to DMSO as the negative control and baseline of activity. Using a type of binding reporter, gain or loss-of-signal activity can be used to understand protein changes. To generalize the intended target to other relatable targets, this assay endpoint is annotated to the 'protease' intended target family, where the subfamily is 'matrix metalloproteinase'.
# (§2) The levels of cell surface (or secreted, indicated by the prefix "s") biomarker endpoints were measured by ELISA. Overt cytotoxicity to cells in confluent adherent cultures (all systems other than the BT system) was assessed by measuring total protein levels using sulforhodamine B (SRB) staining in parallel cultures at the time of biomarker measurements, indicated as SRB endpoints. For proliferation assays for adherent cell types, individual cell types are cultured at sub-confluence and relative cell numbers quantified by SRB staining at time points optimized for each system (48 h: 3C and CASM3C systems; 72 h: BT and HDF3CGF systems; 96 h: SAg system). SRB was performed by staining cells with 0.1% SRB after fixation with 10% TCA and reading wells at 560 nm.Viability and proliferation of PBMC (T cells) was quantified by Alamar Blue reduction for the SAg and BT systems. For PBMC viability (referred to as PBMC Cytotoxicity within the assay endpoint names), cells were plated (75,000/well in a 96-well plate) and then chemical samples added for 1 h before addition of activators, SEB and TSST-1 (20 ng/mL final concentration each). Cells were incubated for 90 h. Then, Alamar Blue (20 uL/well) (Invitrogen, Cat DAL1100) was added for 6 h, and the plates were read with a fluorescence microplate reader at 546/580 nm (excitation/emission). For PBMC proliferation, cells were plated and activated as above but incubated for only 16 h prior to addition of Alamar Blue. Plates were read after 6 h.
# [3] = read-out: Matrix Metallopeptidase 3 (MMP3), MMP3 (gene 4314); experiment: BSK_BF4T_MMP3: BioMAP Diversity Plus: BF4T Assay for Matrix Metallopeptidase 3 (MMP3) Biomarker Activity (AID 2284271); conditions: primary human bronchial epithelial cells with fibroblasts
# Procedure, shortened: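 MMP-3 level read by ELISA after 24 h chemical exposure of bronchial epithelial cell/dermal fibroblast co-cultures, fitted upward relative to DMSO. Parallel cultures stained with 0.1% SRB after TCA fixation gauge overt cytotoxicity.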
# [4] = read-out: Tissue plasminogen activator (tPA), PLAT (gene 5327); experiment: BSK_BF4T_tPA: BioMAP Diversity Plus: BF4T Assay for Tissue plasminogen activator (tPA) Biomarker Activity (AID 2284272); conditions: primary human bronchial epithelial cells with fibroblasts
# Procedure, shortened: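 tPA level quantified by ELISA at 24 h post-treatment in bronchial epithelial/dermal fibroblast co-cultures, gain of signal scored against DMSO baseline. Parallel cultures stained with 0.1% SRB (560 nm) to flag overt cytotoxicity.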
# [5] = read-out: Plasminogen Activator Inhibitor-1 (PAI1), SERPINE1 (gene 5054); experiment: BSK_BF4T_PAI1: BioMAP Diversity Plus: BF4T Assay for Plasminogen Activator Inhibitor-1 (PAI1) Biomarker Activity (AID 2284273); conditions: primary human bronchial epithelial cells with fibroblasts
# Method: as §1, with “plate.BSK_BF4T_PAI1” for “plate.BSK_BF4T_MMP1”, “PAI-1” for “MMP-1”, “BSK_BF4T_PAI1” for “BSK_BF4T_MMP1”, “BSK_BF4T_PAI1,” for “BSK_BF4T_MMP1,”, “'cytokine'” for “'protease'”, “'plasmogen activator inhibitor'.” for “'matrix metalloproteinase'.”
# as §2
# [6] = BSK_BF4T_SRB: Viability Assessment in the BioMAP Diversity Plus: BF4T Assay (AID 2284274); conditions: primary human bronchial epithelial cells with fibroblasts;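 as to AC50: measured 24 h after compound addition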
# Procedure, shortened: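 Cytotoxicity measured as total protein: cells fixed with 10% TCA, stained with 0.1% SRB, read at 560 nm. Bronchial epithelial/dermal fibroblast co-culture, 24 h after dosing, with positive-direction fitting relative to DMSO.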
# [7] = read-out: urokinase Plasminogen Activator (uPA), PLAU (gene 5328); experiment: BSK_BF4T_uPA: BioMAP Diversity Plus: BF4T Assay for urokinase Plasminogen Activator (uPA) Biomarker Activity (AID 2284275); conditions: primary human bronchial epithelial cells with fibroblasts
# Procedure, shortened: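 uPA levels measured by ELISA at 24 hours in BF4T cultures (bronchial epithelial cells plus dermal fibroblasts) and compared with DMSO; cytotoxicity tracked in parallel cultures by sulforhodamine B staining.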
# [8] = read-out: Matrix Metallopeptidase 9 (MMP9), MMP9 (gene 4318); experiment: BSK_BF4T_MMP9: BioMAP Diversity Plus: BF4T Assay for Matrix Metallopeptidase 9 (MMP9) Biomarker Activity (AID 2284276); conditions: primary human bronchial epithelial cells with fibroblasts
# Procedure, shortened: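 MMP-9 levels were measured by ELISA after 24 h exposure of bronchial epithelial cell/dermal fibroblast co-cultures, with DMSO as baseline. Parallel cultures were stained with 0.1% SRB after TCA fixation, read at 560 nm, to flag overt cytotoxicity.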
# [9] = read-out: Interleukin-8 (IL8), CXCL8 (gene 3576); experiment: BSK_IMphg_IL8: BioMAP Diversity Plus: IMphg Assay for Interleukin-8 (IL8) Biomarker Activity (AID 2284277); conditions: primary human endothelial cells with macrophages
# Procedure, shortened: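 IL-8 levels were measured by ELISA 24 h after dosing in primary human venular endothelial cell–macrophage cultures, referenced to DMSO; parallel SRB staining monitored overt cytotoxicity.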
# [10] = read-out: Intercellular Adhesion Molecule 1 (ICAM1), ICAM1 (gene 3383); experiment: BSK_BE3C_ICAM1: BioMAP Diversity Plus: BE3C Assay for Intercellular Adhesion Molecule 1 (ICAM1) Biomarker Activity (AID 2284278); conditions: primary human bronchial epithelial cells
# Procedure, shortened: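 hu bronchial epithelial primary cells, 24 h cpd exposure, ICAM-1 ELISA; gain-of-signal fit vs DMSO baseline.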
smiles,measurement,setting,value
O=C(O)C(F)(F)C(F)(F)C(F)(F)C(F)(F)C(F)(F)C(F)(F)C(F)(F)C(F)(F)F,outcome,[1],inactive
same,AC50,[2],48.4 µM (active) and 51.1 µM (active)
same,AC50,[3],47.4 µM (active) and 55.2 µM (active)
same,AC50,[4],35.6 µM (active) and 27.7 µM (active)
same,AC50,[5],47.5 µM (active) and 46.2 µM (active)
same,AC50,[6],43.3 µM (active) and 44 µM (active)
same,AC50,[7],50.3 µM (active) and 54.7 µM (active)
same,AC50,[8],44.2 µM (active) and 45.2 µM (active)
same,AC50,[9],15.8 µM (active) and 5.94 µM (active)
same,AC50,[10],56.4 µM (active) and 54.7 µM (active)
COc1ccc(O)c(C(C)(C)C)c1,outcome,[10],inactive
O=S(=O)(O)C(F)(F)C(F)(F)C(F)(F)C(F)(F)C(F)(F)C(F)(F)F,outcome,[1],inactive
same,outcome,[2],inactive
same,outcome,[3],inactive
same,outcome,[4],inactive
same,outcome,[5],inactive
same,outcome,[6],inactive
same,outcome,[7],inactive
same,outcome,[8],inactive
same,AC50,[9],22.9 µM (active)
same,outcome,[9],inactive
same,outcome,[10],inactive
O=C(O)C(F)(F)C(F)(F)C(F)(F)C(F)(F)C(F)(F)C(F)(F)C(F)(F)C(F)(F)C(F)(F)F,AC50,[1],50.6 µM (active) and 37.4 µM (active)
same,AC50,[2],14.1 µM (active) and 11 µM (active)
same,AC50,[3],18.5 µM (active) and 21.3 µM (active)
same,AC50,[4],34.6 µM (active) and 17.3 µM (active)
same,AC50,[5],22.9 µM (active) and 24.8 µM (active)
same,AC50,[6],17.7 µM (active) and 19.3 µM (active)
same,AC50,[7],14.6 µM (active) and 18 µM (active)
same,AC50,[8],20 µM (active) and 20.5 µM (active)
same,outcome,[9],inactive
same,AC50,[10],16.9 µM (active) and 14.6 µM (active)
O=S(=O)(O)C(F)(F)C(F)(F)C(F)(F)C(F)(F)F,outcome,[1],inactive
same,outcome,[2],inactive
same,outcome,[3],inactive
same,outcome,[4],inactive
same,outcome,[5],inactive
same,outcome,[6],inactive
same,outcome,[7],inactive
same,outcome,[8],inactive
same,AC50,[9],30 µM (active) and 33.4 µM (active)
same,outcome,[10],inactive
Sc1ccccc1,outcome,[1],inactive
O=C(O)C(F)(F)C(F)(F)C(F)(F)C(F)(F)C(F)(F)F,outcome,[1],inactive
same,outcome,[2],inactive
same,outcome,[3],inactive
same,outcome,[4],inactive
same,outcome,[5],inactive
same,outcome,[6],inactive
same,outcome,[7],inactive
same,outcome,[8],inactive
same,outcome,[9],inactive
same,outcome,[10],inactive
Oc1c(Cl)c(Cl)c(Cl)c(Cl)c1Cl,AC50,[1],9.53 µM (active)
NS(=O)(=O)C(F)(F)C(F)(F)C(F)(F)C(F)(F)C(F)(F)C(F)(F)C(F)(F)C(F)(F)F,AC50,[1],35.1 µM (active) and 21.5 µM (active)
same,outcome,[2],inactive
same,AC50,[3],52.2 µM (active) and 49.7 µM (active)
same,AC50,[4],51.4 µM (active) and 55 µM (active)
same,AC50,[5],44 µM (active) and 45.9 µM (active)
same,AC50,[6],45 µM (active) and 47.5 µM (active)
same,AC50,[7],48.2 µM (active) and 44.3 µM (active)
same,AC50,[8],23.3 µM (active) and 34 µM (active)
same,AC50,[9],52.1 µM (active) and 14.9 µM (active)
same,AC50,[10],55 µM (active) and 53 µM (active)
